In PubChem BioAssay (NCI):
Compounds without any hit were thinned out: in the full panel of roughly 79,000, 15% have a hit. Activity calls are given as the source filed them. Cut-off read from the data, not from the text of the source: active = growth inhibition above about 70%; inactive = the rest.

What was measured:
[1] = NCI Yeast Anticancer Drug Screen. Data for the rad50 strain (AID 155);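 note: 0% = growth of vehicle-only cultures of the same strain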; conditions: S. cerevisiae rad50 strain growth inhibition; at 50.0 µM; stronger effect = higher value
Summary of the method: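 Vehicle-treated cultures provide the reference for the growth inhibition reported for compound-exposed, repair-deficient yeast.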

[2] = NCI Yeast Anticancer Drug Screen. Data for the mec2-1 strain (AID 157); conditions: S. cerevisiae mec2-1 strain, at 50.0 µM, stronger effect = higher value
Summary of the method: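 Using mec2-1 yeast: add compound, measure growth, express inhibition versus vehicle-treated cultures.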

[3] = NCI Yeast Anticancer Drug Screen. Data for the sgs1 mgt1 strain (AID 161);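 note: 0% = growth of cultures given vehicle only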; conditions: S. cerevisiae sgs1 mgt1 strain, at 50.0 µM, stronger effect = higher value
Summary of the method: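 Growth of a repair-deficient yeast mutant was monitored after compound treatment and expressed as inhibition relative to vehicle-treated cultures.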

[4] = NCI Yeast Anticancer Drug Screen. Data for the cln2 rad14 strain (AID 165);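 note: 0% = growth equal to vehicle treated cultures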; conditions: S. cerevisiae cln2 rad14 strain, at 50.0 µM, stronger effect = higher value
Summary of the method: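 Yeast strain cln2 rad14, bearing defects in cell cycle control and DNA repair, serves as the test system; values reflect growth inhibition compared with vehicle.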

[5] = NCI Yeast Anticancer Drug Screen. Data for the bub3 strain (AID 167); conditions: S. cerevisiae bub3 mutant strain, at 50.0 µM, stronger effect = higher value
Summary of the method: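 Mutant yeast screening strain plus compound; vehicle-treated cultures serve as the 0% inhibition reference.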

[6] = NCI Yeast Anticancer Drug Screen. Data for the mlh1 rad18 strain (AID 175); conditions: S. cerevisiae mlh1 rad18 strain growth inhibition; at 50.0 µM; stronger effect = higher value
Summary of the method: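 Steps: expose repair-defective yeast to compound; measure growth; express inhibition against vehicle-treated controls.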

Measured: growth inhibition

C=C1C(=O)C23C(O)CC4C5(C)CCCC4(C(O)OC5)C2C(OC(C)=O)CC1C3O (configuration not stated)
inactive: [1] 10.3% | [2] 8.45% | [3] 11.4% | [4] 10.1% | [5] -7.3% | [6] 0.75%

Cc1ccc(N2C(=O)CSC2=S)cc1F
inactive: [1] 1.55% | [2] 6.55% | [3] 47.4% | [4] 8.15% | [5] 5.6% | [6] 10.7%

Nc1nc2cc(COc3ccc(C(=O)O)cc3)ccc2nc1-c1ccccc1
inactive: [1] -28.6% | [2] -17.9% | [3] -13.8% | [4] -2.9% | [5] -26.2% | [6] -15.1%

Cc1ccccc1NC(=O)C(=O)C(C#N)c1ccc(Cl)cc1Cl (configuration not stated)
inactive: [1] -19.3% | [2] 6% | [3] 24.8% | [4] -19.6% | [5] 7.3% | [6] 19.9%

BrCCOC(OCCBr)(c1ccccc1)c1ccccc1
inactive: [1] 19.8% | [2] -10.9% | [3] 2.3% | [4] 11.5% | [5] 4.95% | [6] 6.3%

O=P(CCCCBr)(NCc1ccccc1)c1ccccc1 (configuration not stated)
inactive: [1] 5.25% | [2] 7.85% | [3] 15.9% | [4] -19.9% | [5] 14.8% | [6] 13.2%

CC(O)C(O)C(O)CO (configuration not stated)
inactive: [1] 6.1% | [2] 18.4% | [3] -3.85% | [4] 19.8% | [5] 24.4% | [6] 8.95%

C/C(=C\C(C)(C)c1ccccc1)c1ccccc1
inactive: [1] -14.9% | [2] -31.6% | [3] -3.75% | [4] -8.35% | [5] 9.2% | [6] -25.1%

O=C(Nc1ccc([N+](=O)[O-])cc1)N1CCOCC1
inactive: [1] 4.8% | [2] -17.8% | [3] 21.5% | [4] -1.25% | [5] 25.2% | [6] 15.2%

c1ccc(C2CCOCO2)cc1 (configuration not stated)
inactive: [1] 14.4% | [2] 15.7% | [3] 15.8% | [4] 12.2% | [5] 5.7% | [6] 24.2%

COC(=O)C(N)C(C)(C)S (configuration not stated)
inactive: [1] -9.9% | [2] -2.75% | [3] -3.65% | [4] -10% | [5] 6.85% | [6] 2.5%

NC(=O)c1nsc(-c2ccc([N+](=O)[O-])cc2)c1N
inactive: [1] -10.8% | [2] 0.9% | [3] -1.8% | [4] 30.6% | [5] -17.8% | [6] -3.7%

CSc1ccccc1N.[Cl][Cu][Cl]
inactive: [1] 28.8% | [2] 19.4% | [3] -2% | [4] 14.8% | [5] 28.1% | [6] 28.4%

CC(C)(C)OC(=O)NC(Cc1ccccc1)NC(=O)NC(=O)OCc1ccccc1 (configuration not stated)
inactive: [1] -25.3% | [2] -9.85% | [3] -6.45% | [4] -0.65% | [5] -13.8% | [6] -27.1%

Cc1ccc(CCCCCOc2ccc(C3=NCCO3)cc2)s1
inactive: [1] -2% | [2] 22.2% | [3] 22.4% | [4] -21% | [5] -3% | [6] -4.9%

C=CCc1oc(C)nc1CCCC
inactive: [1] 0.2% | [2] -0.1% | [3] 16.7% | [4] 27.4% | [5] 5.85% | [6] 23.3%

COc1ccc(OC)c2cc3c(cc12)C(=O)C(C)=C(C)C3=O
inactive: [1] 6.15% | [2] -2.55% | [3] 10.8% | [4] -30% | [5] -1.3% | [6] 7.7%

c1scc2c1COCCOCCOCCOCc1cscc1COCCOCCOCCOC2
inactive: [1] -20.2% | [2] -26.1% | [3] -38.4% | [4] 26.6% | [5] -30.4% | [6] -46.5%

S=C1NCCOc2ccccc21
inactive: [1] -8.65% | [2] -13.1% | [3] -2.5% | [4] -8.05% | [5] -10.9% | [6] -4.55%

FC(F)(F)c1cccc(NC(=S)Nc2ccccc2S)c1
inactive: [1] 24% | [2] 20.2% | [3] 27.4% | [4] 25.6% | [5] 9.95% | [6] 17%

Cc1ccc(/C=N/NC(N)=S)c(C)c1
inactive: [1] 8.5% | [2] -25.4% | [3] 17.3% | [4] -30.9% | [5] 7.15% | [6] 16.6%

CCCCCCCCCCCCCCCC[N+](C)(C)Cc1ccccc1
active: [1] 99.2% | [2] 99% | [3] 99.3% | [4] 99% | [5] 98.8% | [6] 98.9%

Nc1ccc(Cn2ccc(=O)[nH]c2=O)cc1
inactive: [1] -14.4% | [2] 3.2% | [3] 0.25% | [4] -26.9% | [5] -11.2% | [6] -0.8%

CCOC(=O)CS
inactive: [1] 11.2% | [2] -6.5% | [3] -15.6% | [4] 5.7% | [5] 20.6% | [6] 22.6%

CC(C)(C)c1cc(/C=N/NC(=S)Nc2ccccc2)cc(C(C)(C)C)c1O
inactive: [1] 25.9% | [2] 8.35% | [3] 41% | [4] -26.3% | [5] -7.15% | [6] 41.5%

COC(=O)c1ccccc1NN=Nc1ccccc1Cl
inactive: [1] 3.5% | [2] -17.7% | [3] -0.95% | [4] 8.3% | [5] 6.4% | [6] 11.1%

CC(C)NCC(O)c1ccc(O)c2ncccc12 (configuration not stated)
inactive: [1] 1.95% | [2] 24.3% | [3] 5.9% | [4] 5.15% | [5] -22.1% | [6] -7.15%

Nc1cc2[nH]c(=O)c3cc([N+](=O)[O-])ccc3c2cc1Cl
inactive: [1] 63.1% | [2] 1.3% | [3] 12.3% | [4] 4.8% | [5] -11.6% | [6] 32.2%

O/N=C(/C(=N\O)c1ccco1)c1ccco1
inactive: [1] -26.1% | [2] -46.5% | [3] -13.8% | [4] 2.45% | [5] -24.1% | [6] -8.3%

NC(CCC(=O)OCCn1c2ccccc2c2ccccc21)C(=O)O (configuration not stated)
inactive: [1] -1.9% | [2] -2.4% | [3] 3.3% | [4] -2.1% | [5] 18.1% | [6] 3.95%

CO/C(Cc1cc(O)cc(O)c1)=N\N
inactive: [1] -0.45% | [2] 6.3% | [3] 1.25% | [4] -5.65% | [5] 7.85% | [6] -4.1%

CCOC(=O)Cn1cnc2sc3c(c2c1=O)CCCC3
inactive: [1] 13.4% | [2] 21.1% | [3] 30.6% | [4] 28.7% | [5] 19.4% | [6] 35.9%

CCC1CCC(=O)NC1=O (configuration not stated)
inactive: [1] -10.3% | [2] -1.15% | [3] 11.7% | [4] -7.75% | [5] -9.6% | [6] 1.5%

O=c1ccc(=O)c2c(=O)c3cc4[nH]c5ccccc5[nH]c4cc3c(=O)c12
inactive: [1] 2.25% | [2] -7.05% | [3] 0.55% | [4] 1.85% | [5] -5.6% | [6] 5.2%

CC(C)=Cc1cc(C(=O)Nc2ccc(Cl)c(Cl)c2)nc(N)n1
inactive: [1] -25.2% | [2] -45.4% | [3] -10.6% | [4] -0.5% | [5] -41.8% | [6] -32.1%

O=[N+]([O-])c1ccn(O)c(=Nc2ccccc2)c1
inactive: [1] 1.7% | [2] 11.2% | [3] 5.45% | [4] -32.5% | [5] -14.9% | [6] 20.4%

CCCc1ccc(N=Cc2cc(OC)c(OC)c(OC)c2)cc1
inactive: [1] -1.85% | [2] 13.3% | [3] 13.5% | [4] 4.4% | [5] -8% | [6] 21.6%

Cc1ccc(C)c(C2NC(=O)c3ccccc3N2)c1 (configuration not stated)
inactive: [1] -15.8% | [2] -9.25% | [3] -44.8% | [4] -30.2% | [5] -52.2% | [6] -19.8%

COC(=O)CC1(O)C=CC(=O)c2ccccc21 (configuration not stated)
inactive: [1] 2.35% | [2] -6.65% | [3] -3.8% | [4] -25.9% | [5] 44% | [6] -5.7%

CN(C)c1cc2c(cc1N(C)C)-c1ccccc1C2
inactive: [1] 9.85% | [2] 6.5% | [3] 13.9% | [4] -0.2% | [5] 10.1% | [6] 28.9%

COc1cccc(N=N/C(=N/NC(=O)c2cc(Cl)ccc2O)c2ccc(N(CCC#N)CCC#N)cc2C)c1
inactive: [1] -18.9% | [2] -16.8% | [3] -18.9% | [4] -18.6% | [5] -17.9% | [6] -47.6%

O=C1C(c2[nH]c3ccc(F)cc3c2O)=Nc2ccc(F)cc21
inactive: [1] 8.7% | [2] 10.9% | [3] 22.9% | [4] 9.4% | [5] 0% | [6] 19.1%
